# Bioassay records (PubChem)
# Hits are enriched below; roughly 1.6% of the tested compounds scored in any of these assays.
# KCNQ2 pot – potentiators of rat KCNQ2 potassium channel; CHO-K1 KCNQ2, FluxOR thallium flux fluorescence; active compounds read high; B-score at 10 µM; 0.54% of 310,000 active; Potassium voltage-gated channel subfamily KQT member 2 (Rattus norvegicus), O88943; AID 2239, 2010;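 active means fluorescence ratio B-score at least 3 SD of library B-scores, with initial fluorescence B-score within 3 of them, cut at about 5.3 in these data; same plate scores as AID 2156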;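 further: B-score of peak minus minimum over baseline fluorescence ratio after K+ and Tl+ stimulus; positive B-score means potentiation of KCNQ2 with more thallium influx and brighter signal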
# KCNQ2 inh – rat KCNQ2 potassium channel inhibitors, primary screen, cell-based, CHO-K1, FluxOR thallium flux, B-score; AID 2156, 2009; 20 min; active compounds read low; B-score at 10 µM; Potassium voltage-gated channel subfamily KQT member 2 (Rattus norvegicus), O88943; 1.1% of 310,000 active;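 active means fluorescence ratio B-score at most minus 3 library SDs, with starting brightness B-score within 2 library SDs, cut at about -5.5 in these data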
# Kir21 confirm – mouse Kir2.1 channel blockers, retest, confirmation, cell-based, FluxOR thallium flux, duplicate; 41% of 2,300 active; Kir2.1-expressing cells, FluxOR thallium flux fluorescence; active compounds read low; shares compounds with KCNQ2 pot; Tl flux remaining, % of negative control (active compounds read low), % at 10 µM;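 active means Primary-screen hit whose thallium flux fell at least 3 control SD below untreated wells in both duplicates, with normal baseline fluorescence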;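 further: 0% = blank wells without stimulus and 100% = stimulated no-compound controls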
# HEK293 Tl flux – counter-screen for Kir2.1 inhibitors: effect in parental HEK293 cells; shares compounds with KCNQ2 pot; FluxOR thallium flux fluorescence; 0% = unstimulated blank wells; FluxOR signal as % of negative control (100 = no effect), % at 10 µM; 19% of 2,300 active;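 active means dye signal at least 3 control SD above or below untreated wells in both duplicates, raw fluorescence within 3, either direction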;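 further: percent is based on the flux ratio of peak minus minimum fluorescence over baseline F0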
# CHO-K1 ctr – nonspecific thallium flux increase in parental CHO-K1, confirmation, counter-screen for KCNQ2 potentiator project, cell-based, FluxOR thallium flux, duplicate. 43% of 1,200 active. parental CHO-K1 cells, FluxOR thallium flux fluorescence; zero = vehicle mean+3SD, 100% = vehicle-minus-blank window. shares compounds with KCNQ2 pot. activity increase over 3SD of controls, % at 10 µM;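 active means signal rise of at least 3 SD above the untreated control mean, in both duplicate wells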;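 further: counter screen of KCNQ2 potentiator hits so any rise reflects channel-independent effects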
# KCNQ1 pot spec – human KCNQ1 channel potentiation off-target, confirmation, selectivity assay for KCNQ2 potentiator project, cell-based, CHO, FluxOR thallium flux; AID 2283, 2010; CHO KCNQ1 stable, FluxOR thallium flux fluorescence; beyond 3SD, as % of vehicle-control signal; activation over 3SD threshold, % at 10 µM; 28% of 1,200 active; shares compounds with KCNQ2 pot;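 active means fluorescence ratio rise of at least 3 SD of vehicle wells above their mean, in both replicate wells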;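 further: 0% = vehicle mean plus 3 SD and 100% = vehicle minus unstimulated blank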
# KCNQ2 pot conf – rat KCNQ2 channel potentiators, confirmation, cell-based, CHO, FluxOR thallium flux, duplicate; CHO-KCNQ2 cells, FluxOR thallium flux fluorescence; shares compounds with KCNQ2 pot; 68% of 1,200 active; potentiation, less the hit threshold, % at 10 µM;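 active means fluorescence ratio rising 3 SD or more over the vehicle control mean in both replicates, plus primary screen hit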;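 further: peak minus minimum thallium fluorescence divided by baseline after K/Tl stimulus; 0% = vehicle mean plus 3 SD and 100% = vehicle minus unstimulated blank difference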
# Kir2-1 sel – mouse Kir2.1 channel activation off-target, confirmation, selectivity assay for KCNQ2 potentiator project, cell-based, HEK293, FluxOR thallium flux. HEK293 Kir2.1, FluxOR thallium flux fluorescence. activity over 3SD threshold, % at 10 µM. 2% of 1,200 active. shares compounds with KCNQ2 pot;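 active means fluorescence ratio rise of at least 3 SD above the vehicle-control mean, seen in both replicates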;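 further: 0% = vehicle mean plus 3 SD and 100% = vehicle minus no-stimulus blank window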
# KCNQ2 W236L MoA – potentiators of retigabine-insensitive KCNQ2 W236L, mechanism study for KCNQ2 potentiator project, cell-based, rat KCNQ2 W236L, CHO, automated patch clamp | shares compounds with KCNQ2 pot | automated patch clamp current | current increase over 3SD of negative controls (%), active compounds read high, % at 25 µM | 10% of 940 active | AID 2558, 2010;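 active means current increase at least 3 SD of the untreated controls above them in both duplicate recordings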
# Target sequence (O88943 whole entry W236L, looked up): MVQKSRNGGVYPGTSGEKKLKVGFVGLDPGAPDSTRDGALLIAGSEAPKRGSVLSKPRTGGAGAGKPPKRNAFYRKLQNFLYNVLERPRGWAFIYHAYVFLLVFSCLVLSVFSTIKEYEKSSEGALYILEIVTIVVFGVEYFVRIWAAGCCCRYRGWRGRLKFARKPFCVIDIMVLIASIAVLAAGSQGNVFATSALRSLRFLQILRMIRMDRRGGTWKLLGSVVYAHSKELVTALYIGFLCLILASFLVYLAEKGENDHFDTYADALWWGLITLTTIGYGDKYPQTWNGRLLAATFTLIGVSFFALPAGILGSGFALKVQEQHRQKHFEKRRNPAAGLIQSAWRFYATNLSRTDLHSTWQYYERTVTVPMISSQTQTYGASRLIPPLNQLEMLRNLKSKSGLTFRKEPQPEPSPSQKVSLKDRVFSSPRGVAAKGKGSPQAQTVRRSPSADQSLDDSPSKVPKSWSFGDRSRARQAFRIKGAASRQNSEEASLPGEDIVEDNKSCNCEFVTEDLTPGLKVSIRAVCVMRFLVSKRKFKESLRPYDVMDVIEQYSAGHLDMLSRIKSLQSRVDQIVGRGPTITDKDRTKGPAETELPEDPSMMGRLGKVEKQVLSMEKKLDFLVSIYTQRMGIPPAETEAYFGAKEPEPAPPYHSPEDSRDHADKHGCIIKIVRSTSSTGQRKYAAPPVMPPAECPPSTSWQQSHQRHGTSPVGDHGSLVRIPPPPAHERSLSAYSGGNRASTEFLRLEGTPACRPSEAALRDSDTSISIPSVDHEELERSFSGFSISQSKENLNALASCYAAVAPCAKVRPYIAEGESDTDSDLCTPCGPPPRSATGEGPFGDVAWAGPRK
# Numbers without * were called inactive; i = inactive; · = not tested or not shown.
SMILES,KCNQ2 pot,KCNQ2 inh,Kir21 confirm,HEK293 Tl flux,others
O=c1c2c3c(sc2ncn1/N=C/c1ccc([N+](=O)[O-])o1)CCCC3,·,i,·,·,
Cc1cccc(NC(=S)N2CCN(c3ccccc3F)CC2)c1C,0.96,i,·,·,
CC(C)C[C@@]12C(=O)N(c3cccc(F)c3)C(=O)N1[C@H](c1ccc(Cl)cc1)[C@@H]1C(=O)N(C3CCCCC3)C(=O)[C@@H]12,·,i,·,·,
COc1ccc(CCNc2ncnc3sc(C)cc23)cc1OC,·,i,65%*,i,
O=C(NCc1ccc(Cl)cc1)C1CCN(S(=O)(=O)c2ccc(F)cc2)CC1,0.13,i,·,·,
O=C(/C=C/c1ccccc1)n1cnnc1SC/C=C/c1ccccc1,·,i,i,i,
O=S1(=O)CCOCCCN1Cc1ccccc1Br,·,i,·,·,
CC(C)OCCCn1c(SC(C)C(=O)NC2CC2)nc2ccccc2c1=O (stereo not given),0.13,i,·,·,
Cc1cccc(COCC(Cc2ccccc2)N2CCN(C(=O)c3cccc(Cl)c3)CCC2=O)c1 (stereo not given),·,i,·,·,
CCOCCCNc1ncnc2c1nc1n2CCCC1,0.83,i,·,·,
Cc1ccccc1Nc1c(F)c(F)c(F)c(F)c1C(=O)O,·,i,·,·,
N/C(=N\OC(=O)Nc1ccccc1)c1cccc(C(F)(F)F)c1,11*,i,i,i,CHO-K1 ctr=-14;KCNQ1 pot spec=9.0*;KCNQ2 pot conf=23*;Kir2-1 sel=-28;KCNQ2 W236L MoA=i
CCOc1ccc2nc(SCC(=O)N3CCCc4ccccc43)sc2c1,·,i,·,·,
COc1cc(OC)cc(C(=O)NNc2nc3cc4c(cc3s2)OCO4)c1,2.1,i,·,·,
CN(C)Cc1c(O)ccc2oc(Cc3ccccc3)cc12,0.02,i,42%*,i,
Cc1ccc(-c2nn(-c3ccccc3)cc2/C=N/O)cc1,5.4*,i,i,i,CHO-K1 ctr=-14;KCNQ1 pot spec=-15;KCNQ2 pot conf=15*;Kir2-1 sel=-32;KCNQ2 W236L MoA=i
COc1ccc(NC(=O)CC2C(=O)N(C)C(=S)N2CCc2ccc(F)cc2)cc1 (stereo not given),·,i,·,·,
COc1cc(OC)cc(C(=O)OCC(=O)N(C)c2ccccc2)c1,·,i,·,·,
Nc1nc(-c2cccnc2)nc2sc3c(c12)CCCC3,3.5,i,·,·,
COc1cc(Br)c(CC(=O)NC2CC2)cc1OC,1.5,i,·,·,
Nc1ccccc1Oc1ccc2ccccc2c1,1.2,i,·,·,
O=C(Nc1nc(-c2ccccc2)c(-c2ccccc2)o1)c1ccc(F)cc1,4.2,i,i,150%*,
O=C(NCc1n[nH]c(=S)n1-c1ccc(Br)cc1)c1ccc(S(=O)(=O)N2CCCCC2)cc1,·,i,·,·,
CCC(NC(=O)NC1CCCCC1)c1ccccc1 (stereo not given),19*,i,i,i,CHO-K1 ctr=-18;KCNQ1 pot spec=-13;KCNQ2 pot conf=70*;Kir2-1 sel=-35;KCNQ2 W236L MoA=i
O=S(=O)(Nc1cccc(CCc2ccccn2)c1)c1ccc(Cl)cc1,·,i,i,i,
SMILES,KCNQ2 pot,KCNQ2 inh,Kir21 confirm,HEK293 Tl flux,others
Cc1nc(N2CCC(C)CC2)c2c(C)c(C(=O)Nc3ccc(C)c(F)c3)sc2n1,·,i,·,·,
CC[C@H](C)[C@H](NC(N)=O)C(=O)Nc1ccccc1F,·,i,·,·,
CC(=O)/C(=N\Nc1ccccc1)Sc1cccc2cccnc12,·,i,·,·,
CCN(CC(=O)Nc1c(F)cccc1F)C(=O)CCSc1ccc(F)cc1,0.39,i,·,·,
O=C(Oc1c(Cl)cc(Cl)c2cccnc12)c1cccs1,11*,i,i,i,CHO-K1 ctr=-5;KCNQ1 pot spec=-38;KCNQ2 pot conf=-34;Kir2-1 sel=-41
CC1=NN(C(C#N)c2ccc(F)cc2)C(c2ccccc2)C1 (stereo not given),·,i,·,·,
NC(=NCCc1c[nH]c2ccccc12)NS(=O)(=O)c1ccc(F)cc1,0.95,i,·,·,
Nc1nc(C2CC2)c(Sc2sc(N)nc2C2CC2)s1,·,i,74%*,i,
Cc1nc(N2CCN(Cc3ccccc3)CC2)c(C#N)c2c1COC(C)(C)C2,·,i,60%*,i,
COc1ccc(S(=O)(=O)Nc2ccccc2SC)cc1C,·,i,54%*,i,
CN(C)CC/C=C1/c2cc(F)ccc2Sc2ccc(Cl)cc21,·,i,25%*,i,
CCCn1c2ccccc2c2cnn(CC(=O)N3CCN(C4CCCCC4)CC3)c(=O)c21,9*,i,i,i,CHO-K1 ctr=-7;KCNQ1 pot spec=35*;KCNQ2 pot conf=20*;Kir2-1 sel=-46;KCNQ2 W236L MoA=i
O=C(Cn1ncc2c3ccccc3n(Cc3ccccc3F)c2c1=O)NCC1CCCO1 (stereo not given),6*,i,i,i,CHO-K1 ctr=22*;KCNQ1 pot spec=-17;KCNQ2 pot conf=-4;Kir2-1 sel=-29;KCNQ2 W236L MoA=i
Cc1nc(SCC(=O)OCc2ccccc2)c(C#N)c(-c2ccccc2)c1C(=O)Nc1ccccc1,·,i,·,·,
CCN(CC)CCSc1nnc2c3ccccc3n(CCc3ccccc3)c2n1,·,i,·,·,
CCn1ncc([N+](=O)[O-])c1C(=O)Nc1c(C)cccc1C,14*,i,i,i,CHO-K1 ctr=-18;KCNQ1 pot spec=0;KCNQ2 pot conf=-11;Kir2-1 sel=-29
Cc1cccc(NC(=O)N2CCCC2C(=O)Nc2ccccc2)c1 (stereo not given),·,i,·,·,
Cc1ccc(C)c(NS(=O)(=O)c2cc(C(=O)NCCSC3CCCCC3)ccc2C)c1,·,i,·,·,
